Assay results from article PMC7862700, “An all-to-all approach to the identification of sequence-specific readers for epigenetic DNA modifications on cytosine”.

Legend:
Assay in all cases: DAPPL (digital affinity profiling via proximity ligation, sequencing); 10 mM Tris-HCl pH 7.5, 50 mM NaCl, 1 mM DTT, 4% glycerol, room temperature, 30 min; GST-TFs on glutathione beads, 16-mer random dsDNA library, 0.1% formaldehyde crosslink after washing; high values mean tight binding
Details in all cases: protein: recombinant; tags: N-terminal GST; dsDNA, one strand shown
ERF = target: T1, ERF (Homo sapiens, UniProt P50548 1-548)
T1 sequence: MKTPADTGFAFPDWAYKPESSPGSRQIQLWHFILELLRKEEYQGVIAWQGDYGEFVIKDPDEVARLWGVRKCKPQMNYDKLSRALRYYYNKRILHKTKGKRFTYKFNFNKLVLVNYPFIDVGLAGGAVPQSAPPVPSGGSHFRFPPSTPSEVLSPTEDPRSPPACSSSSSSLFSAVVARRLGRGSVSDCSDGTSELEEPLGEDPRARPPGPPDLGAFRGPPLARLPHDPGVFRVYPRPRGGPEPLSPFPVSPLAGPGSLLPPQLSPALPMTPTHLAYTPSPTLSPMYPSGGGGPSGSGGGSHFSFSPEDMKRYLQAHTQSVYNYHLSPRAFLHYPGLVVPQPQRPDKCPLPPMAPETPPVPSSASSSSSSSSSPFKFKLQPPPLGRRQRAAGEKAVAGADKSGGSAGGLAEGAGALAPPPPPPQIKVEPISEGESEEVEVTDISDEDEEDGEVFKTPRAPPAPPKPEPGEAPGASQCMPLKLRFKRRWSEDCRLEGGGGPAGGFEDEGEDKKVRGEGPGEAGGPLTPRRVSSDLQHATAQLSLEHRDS
In short: (§1)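 Binding signal is defined as a hexamer's read frequency for one factor over its frequency for the tag-only sample. To obtain reads, GST-fused human transcription factors were expressed in yeast, captured on glutathione beads, barcoded with DNA and pooled with that sample. Pools met 200 nmole of a 16-mer random double-stranded DNA library in Tris/NaCl/DTT/glycerol buffer for 30 min at room temperature before washing, 0.1% formaldehyde crosslinking, proximity ligation (BsaI/T4 ligase, 1 h, 37 °C), PCR and Illumina NextSeq500 sequencing.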

ETV3L = target: T2, ETV3L (Homo sapiens, UniProt Q6ZN32 1-361)
T2 sequence: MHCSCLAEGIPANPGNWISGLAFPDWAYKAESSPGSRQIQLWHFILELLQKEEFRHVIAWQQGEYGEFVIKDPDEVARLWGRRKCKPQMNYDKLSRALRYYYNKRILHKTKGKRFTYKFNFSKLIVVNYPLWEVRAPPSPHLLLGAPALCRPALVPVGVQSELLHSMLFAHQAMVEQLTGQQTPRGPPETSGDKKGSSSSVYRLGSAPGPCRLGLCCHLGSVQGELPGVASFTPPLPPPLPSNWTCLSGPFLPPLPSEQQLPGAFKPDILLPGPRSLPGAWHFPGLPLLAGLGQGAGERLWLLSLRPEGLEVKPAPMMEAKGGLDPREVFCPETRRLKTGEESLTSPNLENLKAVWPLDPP
In short: as §1

ETS2 = target: T3, ETS2 (Homo sapiens, UniProt P15036 1-469)
T3 sequence: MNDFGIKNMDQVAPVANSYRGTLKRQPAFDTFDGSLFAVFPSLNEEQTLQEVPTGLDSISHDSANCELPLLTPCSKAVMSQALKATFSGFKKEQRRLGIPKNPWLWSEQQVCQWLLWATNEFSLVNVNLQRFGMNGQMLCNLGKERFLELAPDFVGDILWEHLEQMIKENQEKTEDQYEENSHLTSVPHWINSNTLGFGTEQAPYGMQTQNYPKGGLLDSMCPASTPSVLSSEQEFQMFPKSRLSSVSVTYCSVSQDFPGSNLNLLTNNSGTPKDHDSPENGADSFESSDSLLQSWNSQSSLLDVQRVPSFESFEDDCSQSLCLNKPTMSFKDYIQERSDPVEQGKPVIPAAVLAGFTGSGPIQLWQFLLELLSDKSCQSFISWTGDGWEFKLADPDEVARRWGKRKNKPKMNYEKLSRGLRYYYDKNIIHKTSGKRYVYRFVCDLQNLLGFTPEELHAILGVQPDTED
In short: as §1

ETV7 = target: T4, ETV7 (Homo sapiens, UniProt Q9Y603 1-341)
T4 sequence: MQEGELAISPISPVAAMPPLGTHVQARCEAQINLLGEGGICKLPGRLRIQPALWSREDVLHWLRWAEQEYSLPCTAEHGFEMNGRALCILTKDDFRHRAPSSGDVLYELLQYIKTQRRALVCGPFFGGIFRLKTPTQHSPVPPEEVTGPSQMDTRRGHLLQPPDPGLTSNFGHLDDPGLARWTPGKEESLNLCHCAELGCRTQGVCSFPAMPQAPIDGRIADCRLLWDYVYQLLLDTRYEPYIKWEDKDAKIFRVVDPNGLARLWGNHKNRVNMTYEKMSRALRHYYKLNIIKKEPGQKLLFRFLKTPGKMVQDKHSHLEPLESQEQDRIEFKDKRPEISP
In short: as §1

ELF5 = target: T5, ELF5 (Homo sapiens, UniProt Q9UKW6-2 1-255)
T5 sequence: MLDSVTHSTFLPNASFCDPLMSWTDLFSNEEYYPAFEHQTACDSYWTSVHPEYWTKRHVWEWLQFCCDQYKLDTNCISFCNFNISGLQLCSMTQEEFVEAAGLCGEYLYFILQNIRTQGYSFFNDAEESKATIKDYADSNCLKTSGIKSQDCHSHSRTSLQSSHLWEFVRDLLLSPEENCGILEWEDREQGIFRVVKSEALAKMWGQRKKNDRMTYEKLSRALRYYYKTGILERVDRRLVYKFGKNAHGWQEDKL
In short: as §1

ETV3 = target: T6, ETV3 (Homo sapiens, UniProt P41162-2 1-143)
T6 sequence: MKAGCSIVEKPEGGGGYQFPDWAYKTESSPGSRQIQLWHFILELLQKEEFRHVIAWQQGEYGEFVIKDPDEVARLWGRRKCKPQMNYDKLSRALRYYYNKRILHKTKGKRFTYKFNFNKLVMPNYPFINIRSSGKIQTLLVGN
In short: as §1

ETV6 = ETV6 (Homo sapiens, UniProt P41212 1-452)
In short: as §1

ETV6, sequence (P41212 whole entry): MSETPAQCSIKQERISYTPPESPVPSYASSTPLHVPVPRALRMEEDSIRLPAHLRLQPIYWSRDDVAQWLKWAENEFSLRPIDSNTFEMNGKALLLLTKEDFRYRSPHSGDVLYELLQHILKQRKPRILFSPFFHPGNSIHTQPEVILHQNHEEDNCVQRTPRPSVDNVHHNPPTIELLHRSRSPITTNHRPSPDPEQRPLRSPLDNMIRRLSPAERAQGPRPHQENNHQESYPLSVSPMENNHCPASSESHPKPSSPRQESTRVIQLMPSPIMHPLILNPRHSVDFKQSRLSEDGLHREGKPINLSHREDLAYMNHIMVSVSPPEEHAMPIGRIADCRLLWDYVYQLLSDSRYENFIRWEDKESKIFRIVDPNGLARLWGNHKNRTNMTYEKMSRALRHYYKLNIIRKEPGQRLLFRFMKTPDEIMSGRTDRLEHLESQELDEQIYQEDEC

Sequence: AAGCGA
- binding signal (ERF): 1.02 fold enrichment (6-mer frequency, TF over GST control)
- binding signal (ETV3L): 1.02 fold enrichment (6-mer frequency, TF over GST control)
- binding signal (ETS2): 1.05 fold enrichment (6-mer frequency, TF over GST control)
- binding signal (ETV7): 1.09 fold enrichment (6-mer frequency, TF over GST control)
- binding signal (ELF5): 1.07 fold enrichment (6-mer frequency, TF over GST control)
- binding signal (ETV3): 1.12 fold enrichment (6-mer frequency, TF over GST control)
- binding signal (ETV6): 1.05 fold enrichment (6-mer frequency, TF over GST control)

Sequence: CATTCA
- binding signal (ERF): 1.11 fold enrichment (6-mer frequency, TF over GST control)
- binding signal (ETV3L): 1.08 fold enrichment (6-mer frequency, TF over GST control)
- binding signal (ETS2): 1.01 fold enrichment (6-mer frequency, TF over GST control)
- binding signal (ETV7): 1.09 fold enrichment (6-mer frequency, TF over GST control)
- binding signal (ELF5): 1.02 fold enrichment (6-mer frequency, TF over GST control)
- binding signal (ETV3): 1.11 fold enrichment (6-mer frequency, TF over GST control)
- binding signal (ETV6): 1.09 fold enrichment (6-mer frequency, TF over GST control)

Sequence: CTGGCC
- binding signal (ERF): 1.19 fold enrichment (6-mer frequency, TF over GST control)
- binding signal (ETV3L): 1.11 fold enrichment (6-mer frequency, TF over GST control)
- binding signal (ETS2): 1.17 fold enrichment (6-mer frequency, TF over GST control)
- binding signal (ETV7): 1.03 fold enrichment (6-mer frequency, TF over GST control)
- binding signal (ELF5): 1.01 fold enrichment (6-mer frequency, TF over GST control)
- binding signal (ETV3): 1.06 fold enrichment (6-mer frequency, TF over GST control)
- binding signal (ETV6): 1.23 fold enrichment (6-mer frequency, TF over GST control)

Sequence: GCTGAC
- binding signal (ERF): 1.08 fold enrichment (6-mer frequency, TF over GST control)
- binding signal (ETV3L): 1.09 fold enrichment (6-mer frequency, TF over GST control)
- binding signal (ETS2): 1.11 fold enrichment (6-mer frequency, TF over GST control)
- binding signal (ETV7): 1.12 fold enrichment (6-mer frequency, TF over GST control)
- binding signal (ELF5): 1.05 fold enrichment (6-mer frequency, TF over GST control)
- binding signal (ETV3): 1.17 fold enrichment (6-mer frequency, TF over GST control)
- binding signal (ETV6): 1 fold enrichment (6-mer frequency, TF over GST control)

Sequence: GTTTGG
- binding signal (ERF): 1.11 fold enrichment (6-mer frequency, TF over GST control)
- binding signal (ETV3L): 1.09 fold enrichment (6-mer frequency, TF over GST control)
- binding signal (ETS2): 1.07 fold enrichment (6-mer frequency, TF over GST control)
- binding signal (ETV7): 1.12 fold enrichment (6-mer frequency, TF over GST control)
- binding signal (ELF5): 1.1 fold enrichment (6-mer frequency, TF over GST control)
- binding signal (ETV3): 1.1 fold enrichment (6-mer frequency, TF over GST control)
